In PubChem BioAssay AID1671190 (National Center for Advancing Translational Sciences (NCATS), 2021):
Out of some 580,000 compounds screened, about 6,100 (1.1%) were called active. A call without a number means that no potency is given here. Another 15% or so got no clear call; they are omitted. Calls follow the shape of the dose curve; as a rule, active = well fitted inhibition curve with a large enough effect; inconclusive = small, poorly fitted or top-dose-only effect, or another doubt; inactive = no such curve, though single readings can be large or run the other way. This excerpt belongs to a sample that is enriched for actives.
Potency is read from the fitted curve at half-maximal effect.

These molecules were tested against Polyunsaturated fatty acid lipoxygenase ALOX12 (Homo sapiens) (UniProt P18054) (assay: Primary qHTS assay for inhibitors of human arachidonate 12S-lipoxygenase (ALOX12): Round 2). Conditions: purified 12hLO, xylenol orange hydroperoxide absorbance; series mostly up to 108 µM.
Polyunsaturated fatty acid lipoxygenase ALOX12 (Homo sapiens), sequence (P18054 whole entry, looked up): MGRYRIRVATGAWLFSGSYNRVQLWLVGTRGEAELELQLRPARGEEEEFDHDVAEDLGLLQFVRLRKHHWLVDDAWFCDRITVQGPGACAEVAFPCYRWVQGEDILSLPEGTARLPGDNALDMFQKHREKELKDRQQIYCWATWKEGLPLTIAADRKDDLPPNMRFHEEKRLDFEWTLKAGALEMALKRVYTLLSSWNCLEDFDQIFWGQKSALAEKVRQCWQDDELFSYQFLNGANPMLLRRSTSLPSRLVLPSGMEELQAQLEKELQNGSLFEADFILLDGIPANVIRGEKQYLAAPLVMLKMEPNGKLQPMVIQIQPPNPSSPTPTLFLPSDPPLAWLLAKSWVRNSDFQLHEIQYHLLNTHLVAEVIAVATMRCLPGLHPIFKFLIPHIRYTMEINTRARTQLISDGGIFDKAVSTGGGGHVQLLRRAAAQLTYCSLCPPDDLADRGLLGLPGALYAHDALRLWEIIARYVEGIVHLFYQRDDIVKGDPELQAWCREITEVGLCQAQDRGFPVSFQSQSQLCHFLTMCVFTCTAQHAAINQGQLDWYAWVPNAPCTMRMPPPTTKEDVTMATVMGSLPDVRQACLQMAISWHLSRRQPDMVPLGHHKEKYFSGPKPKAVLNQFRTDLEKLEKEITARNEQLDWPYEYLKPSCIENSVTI
Method in brief: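 Purified human 12hLO (150 nM final) in 25 mM Hepes, 0.01% Triton X-100, pH 7.0 was preincubated 15 min at room temperature with compound. Then 40 uM arachidonic acid was added, 30 min. Hydroperoxide was read by Fe-XO absorbance ratio 573/405 nm.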
In the case of `S=C(Cc1ccccc1)SC/C=C/c1ccccc1`, the Potency is reported as “inactive”. `CC(=O)NC1(C)CCN(Cc2cccc(-c3ccc(C(=O)c4ccccc4)cc3)c2)C1` (centres undefined) was tested, and the Potency was 39.8 µM (active). With `COCC(=O)N1CCC(c2nc(C3CCOCC3)n[nH]2)CC1` the Potency was “inactive”. For `CCc1nc(Nc2ccc3nccnc3c2)c2oc3ccccc3c2n1`, the Potency was “inactive”. With `COc1ccc(NC(=O)ON=C2c3ccccc3-c3ccccc32)cc1` the Potency was “inactive”. `O=C(C[C@@H]1CCNC[C@@H]1Cc1cc(-c2ccc(F)cc2)on1)NCCN1CCOCC1` was tested, and the Potency was “inactive”. `CCOC(=O)C[C@H]1c2ccc(C(F)(F)F)cc2S(=O)(=O)N1c1ccccc1` was tested, and the Potency was “inactive”. With `Cc1ccc(/C=C/C(=O)c2cc3ccccc3o2)s1` the Potency was “inactive”. In the case of `C=CCSc1nc2c(c(=O)[nH]c(=O)n2C)n1CCCCC`, the Potency is reported as “inactive”. In the case of `CC1CCCN(CC(=O)Nc2oc3ccccc3c(=O)c2-c2ccccc2)C1` (centres undefined), the Potency is reported as “inactive”. For `CC1(C2CC2)NC(=O)N(CC(=O)Nc2cccc3cccnc23)C1=O` (centres undefined), the Potency was “inactive”. In the case of `CC(=O)c1c(N2CCOCC2)nc(=S)n(Cc2ccccc2)c1C`, the Potency is reported as “inactive”. With `COc1ccc(CCn2c(NC3CCCCC3)nc3c2c(=O)[nH]c(=O)n3C)cc1` the Potency was “inactive”. With `C=C(Br)CNCc1ccccc1` the Potency was “inactive”. For `O=C(c1cccc(F)c1)N1CCC(O)(c2cccnc2)CC1`, the Potency was “inactive”. In the case of `Cc1ccccc1CN(CC1CCCO1)C(=O)c1cccc(CCC(C)(C)O)c1` (centres undefined), the Potency is reported as “inactive”. With `CCN1C(=O)[C@H]2[C@@H](c3ccc(-c4ccc(F)cc4)cc3)N[C@@](Cc3ccccc3)(C(=O)OC)[C@H]2C1=O` the Potency was “inactive”. In the case of `C=CCn1c(N2CCC(C(N)=O)CC2)nc2c1c(=O)[nH]c(=O)n2C`, the Potency is reported as “inactive”. In the case of `COC(=O)Nc1ccc(S(=O)(=O)Nc2cc(OC)nc(OC)n2)cc1`, the Potency is reported as “inactive”. For `CO[C@@H]1COCC[C@H]1NC(=O)CCCc1nc(-c2ccccc2C)no1`, the Potency was “inactive”. `Cc1cccc(NC(=O)CN2CC3CC(C2)[C@H]2CCCC(=O)N2C3)c1` (some centres undefined) was tested, and the Potency was “inactive”. `Cc1c(NC(=S)NC(=O)CCc2ccccc2)c(=O)n(-c2ccccc2)n1C` was tested, and the Potency was “inactive”. `CCCCc1c/c(=N\O)oc2cc3occ(C)c3cc12` was tested, and the Potency was 17.8 µM (active). For `CCOc1ccc(Cl)cc1-c1cc(C(=O)NCc2cccs2)[nH]n1`, the Potency was “inactive”. With `COc1ccc(CCNC(=O)c2sc(NC(C)C)nc2C)cc1` the Potency was “inactive”. With `NC(=O)c1ccc(S(=O)(=O)N2CCN(C(=O)c3cc4c(s3)CCC4)CC2)cc1` the Potency was “inactive”. In the case of `Cc1ccc2cccc(NC(=O)c3ccccc3C)c2n1`, the Potency is reported as “inactive”. `CC(=O)N1CCN(C(=O)Cn2c(-c3ccccc3)cc3ccccc32)CC1` was tested, and the Potency was “inactive”. In the case of `COc1ccc(Nc2ccccc2)cc1`, the Potency is reported as 35.5 µM (active). For `COc1cccc(-c2nc3n(n2)C(c2ccccc2Cl)C(C(N)=O)=C(C)N3)c1` (centres undefined), the Potency was “inactive”. For `NC(=O)[C@@H](Cc1ccccc1)NC(=O)C1=C[C@@H](NS(=O)(=O)c2cccc(C(F)(F)F)c2)[C@@H](O)[C@H](O)C1`, the Potency was “inactive”. With `O=[N+]([O-])c1cc(Cl)cc(/C=N/NC(=S)Nc2cc(S(=O)(=O)N3CCOCC3)ccc2Cl)c1O` the Potency was 25.1 µM (active). In the case of `Cc1cccc(CN2CCN(C3CN(Cc4cn(Cc5ccccc5F)nn4)S(=O)(=O)C3)CC2)c1` (centres undefined), the Potency is reported as “inactive”. `COc1c(I)cc(Br)cc1/C=C/C(=O)O` was tested, and the Potency was “inactive”. With `O=C(Cc1cccc(F)c1)NC1CCC(c2ccccc2)CC1` (centres undefined) the Potency was “inactive”. `Cc1nc(C)c(-c2csc(NCCc3ccccc3)n2)s1` was tested, and the Potency was 5.01 µM (active). With `CC(C)Cn1cnc2c1c(=O)n(CC(=O)OCc1ccc(F)cc1)c(=O)n2Cc1ccccc1` the Potency was “inactive”. For `Cc1ccc(NC(NC(=O)c2cccc(C)c2)C(Cl)(Cl)Cl)cc1` (centres undefined), the Potency was “inactive”. In the case of `CNC(=O)c1cccc(NC(=O)c2cc(C3CC3)nc3ccccc23)c1`, the Potency is reported as 39.8 µM (active). With `CC(C)c1ccc(C(=O)N/N=C/CCc2ccccc2)cc1` the Potency was “inactive”. With `CCOC(=O)C1=C(C)NC(=O)NC1c1ccc(C(=O)OC)cc1` (centres undefined) the Potency was “inactive”. With `O=C(Cc1ccc(Cl)cc1)NN=C1CCC(c2ccccc2)CC1` (centres undefined) the Potency was “inactive”. With `COCCCNC(=O)CN(C)C(=O)c1cccc(C(F)(F)F)c1` the Potency was “inactive”. In the case of `C=CC(=O)c1ccc2ccccc2c1`, the Potency is reported as 17.8 µM (active). With `Cc1ccc(NC(=O)c2c(NC(=O)CCC(=O)O)sc3c2CCCCC3)cc1` the Potency was 20 µM (active). In the case of `Cc1ccnc(-c2cccc([N+](=O)[O-])c2)[n+]1[O-]`, the Potency is reported as “inactive”. In the case of `O=C(/C=C/c1cccc(F)c1)c1cc2ccccc2oc1=O`, the Potency is reported as “inactive”. `COc1ccc2cc(S(=O)(=O)c3ccc(Cl)c(Cl)c3)c(=O)oc2c1` was tested, and the Potency was “inactive”. In the case of `Cc1cc2oc(C(=O)Nc3ccc(S(=O)(=O)N4CCCC(C)C4)cc3)cc(=O)c2cc1C` (centres undefined), the Potency is reported as “inactive”. For `CS(=O)(=O)Nc1ccc([C@H]2OCC(=O)N(C3CCOCC3)[C@@H]2CO)cc1`, the Potency was “inactive”. `CC(=O)Nc1ccc(S(=O)(=O)N2CCN(c3ccccc3)CC2)cc1` was tested, and the Potency was “inactive”. In the case of `O=S1(=O)CC(N2CCN(CCO)CC2)CN1Cc1cn(Cc2ccc(Cl)cc2)nn1` (centres undefined), the Potency is reported as 25.1 µM (active). In the case of `Cc1ccc(N=C2NC(=O)/C(=C/C=C/c3ccco3)S2)cc1C`, the Potency is reported as 10 µM (active). With `N#Cc1ccc(C(C(=O)NCc2ccccc2)n2c(=O)c(-c3ccco3)nc3ccccc32)cc1` (centres undefined) the Potency was 17.8 µM (active). `COC(=O)C1=C(C)NC(=O)C1(NC(=O)c1ccccc1F)C(F)(F)F` (centres undefined) was tested, and the Potency was “inactive”. With `CCCNC(=O)CC1COCCN1C(=O)CCc1c(C)nc(=O)[nH]c1C` (centres undefined) the Potency was “inactive”. `O=C(O/N=C1\CCCc2oc3c(c21)CCCC3)c1ccc(Cl)c(Cl)c1` was tested, and the Potency was “inactive”. For `CC(=O)c1c(C)[nH]c(C(=O)c2oc3ccc(Cl)cc3c2C)c1C`, the Potency was “inactive”. In the case of `CCC(C)C(NC(=O)NCc1ccc(C)cc1)C(=O)O` (centres undefined), the Potency is reported as “inactive”. For `CC(C)CNC(=O)NC1=C(C#N)C(C)(C)Cc2ccccc21`, the Potency was “inactive”. For `Cc1ccc(-c2nn(-c3ccccc3)cc2/C=C2\SC(=S)N(CCCCCC(=O)O)C2=O)o1`, the Potency was 31.6 µM (active). `CSCCC(=O)NCc1ccccc1F` was tested, and the Potency was “inactive”. In the case of `CC(Sc1ccc(Cl)cc1)C(=O)NCCC(=O)N1CCCC1` (centres undefined), the Potency is reported as “inactive”. `O=C1Nc2ccc(-c3ccc(Cl)cc3)cc2C(=O)N2CC[C@H](NC(=O)N3CCOCC3)[C@@H]12` was tested, and the Potency was “inactive”. `COC(=O)c1ccc2nc(-c3cccc(Br)c3)c(Cc3ccccc3C(F)(F)F)n2c1` was tested, and the Potency was “inactive”. With `COc1ccccc1CNC(=O)c1cc(-c2cc(Cl)ccc2C)n[nH]1` the Potency was “inactive”. With `C[N+]1(CCNC(=O)/C=N/O)CCCCC1` the Potency was 6.31 µM (active). `O=C(CCc1c[nH]c2ccccc12)NCCc1cccnc1` was tested, and the Potency was “inactive”. In the case of `Cc1ccc(Cl)c(OC(C)C(=O)NN)c1` (centres undefined), the Potency is reported as “inactive”.
